In PubChem BioAssay AID1159580 (chemical genetic matrix, 2015):
Among all 5,500 compounds or so, about 2,000 (36%) were called active. Inconclusive results (about 18%) are left out. Rule as the data show it: active = normalized growth mostly below about 0.91 (no sharp cut-off); inconclusive = no clear call, values can overlap the other calls; inactive = mostly above about 0.92. The list shows a part of the results.

Test: chemical genetic growth profiling, strain panel (AID 1159580);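 also: tested at 20 µM; growth read once vehicle control cultures reached saturation at 30 °C; 1 = growth at the plate median or of vehicle wells; lower values mean less growth of the strain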
Conditions: growth OD

Measured: normalized growth

Cc1cc(O)cc(O)c1C(=O)O
inactive: S. cerevisiae deletion strains, locus YJR066W, strain TOR1, hits give low values 1.01 | S. cerevisiae deletion strains, locus YJR075W, strain HOC1, hits give low values 1.01 | S. cerevisiae deletion strains, locus YKL009W, strain mrt4, hits give low values 0.964 | S. cerevisiae deletion strains, locus YKL068W, hits give low values 0.992 | S. cerevisiae deletion strains, locus YKL085W, strain MDH1 (second series), hits give low values 1 | S. cerevisiae deletion strains, locus YKL085W, strain MDH1, hits give low values 1 | S. cerevisiae deletion strains, locus YKL160W, strain elf1, hits give low values 0.994 | S. cerevisiae deletion strains, locus YKL190W, strain CNB1, hits give low values 0.978 | S. cerevisiae deletion strains, locus YKR001C, strain vps1, hits give low values 1.01 | S. cerevisiae deletion strains, locus YKR026C, strain gcn3, hits give low values 1.02 | S. cerevisiae deletion strains, locus YKR091W, strain srl3, hits give low values 1.01 | S. cerevisiae deletion strains, locus YLL001W, strain dnm1, hits give low values 0.992 | S. cerevisiae deletion strains, locus YLL026W, hits give low values 1.02 | S. cerevisiae deletion strains, locus YLL041C, strain sdh2, hits give low values 1.03 | S. cerevisiae deletion strains, locus YLR027C, strain aat2, hits give low values 1.03 | S. cerevisiae deletion strains, locus YLR039C, strain RIC1, hits give low values 1.19 | S. cerevisiae deletion strains, locus YLR058C, strain SHM2, hits give low values 1.02 | S. cerevisiae deletion strains, locus YLR102C, strain apc9, hits give low values 1.01 | S. cerevisiae deletion strains, locus YLR113W, strain HOG1, hits give low values 1.09 | S. cerevisiae deletion strains, locus YLR221C, strain rsa3, hits give low values 1.04 | S. cerevisiae deletion strains, locus YLR258W, strain gsy2, hits give low values 1.04 | S. cerevisiae deletion strains, locus YLR262C, strain YPT6 (second series), hits give low values 1.04 | S. cerevisiae deletion strains, locus YLR268W, strain sec22, hits give low values 1.04 | S. cerevisiae deletion strains, locus YLR320W, strain mms22, hits give low values 1.03 | S. cerevisiae deletion strains, locus YLR330W, strain CHS5, hits give low values 1.01 | S. cerevisiae deletion strains, locus YLR342W, strain FKS1 (second series), hits give low values 1.02 | S. cerevisiae deletion strains, locus YLR342W, strain FKS1, hits give low values 1.03 | S. cerevisiae deletion strains, locus YLR357W, strain rsc2, hits give low values 1.01 | S. cerevisiae deletion strains, locus YLR370C, strain arc18, hits give low values 1.01 | S. cerevisiae deletion strains, locus YLR371W, strain rom2, hits give low values 0.987 | S. cerevisiae deletion strains, locus YLR384C, strain iki3, hits give low values 1.03 | S. cerevisiae deletion strains, locus YLR418C, strain cdc73, hits give low values 1.02 | S. cerevisiae deletion strains, locus YML016C, strain PPZ1, hits give low values 1.01 | S. cerevisiae deletion strains, locus YML032C, strain rad52, hits give low values 0.99 | S. cerevisiae deletion strains, locus YML120C, strain ndi1, hits give low values 1.01 | S. cerevisiae deletion strains, locus YML124C, strain tub3, hits give low values 0.989 | S. cerevisiae deletion strains, locus YMR058W, strain fet3, hits give low values 1.03 | S. cerevisiae deletion strains, locus YMR078C, strain ctf18, hits give low values 1 | S. cerevisiae deletion strains, locus YMR125W, strain sto1, hits give low values 1 | S. cerevisiae deletion strains, locus YMR129W, hits give low values 1 | S. cerevisiae deletion strains, locus YMR205C, strain PFK2, hits give low values 1 | S. cerevisiae deletion strains, locus YMR223W, strain ubp8, hits give low values 0.978 | S. cerevisiae deletion strains, locus YMR231W, strain pep5, hits give low values 1.01 | S. cerevisiae deletion strains, locus YMR307W, strain GAS1, hits give low values 1.19 | S. cerevisiae deletion strains, locus YNL067W, strain RPL9B, hits give low values 0.991 | S. cerevisiae deletion strains, locus YNL071W, strain lat1, hits give low values 1.01 | S. cerevisiae deletion strains, locus YNL153C, strain GIM3, hits give low values 0.998 | S. cerevisiae deletion strains, locus YNL183C, strain NPR1, hits give low values 1.01 | S. cerevisiae deletion strains, locus YNL209W, strain ssb2, hits give low values 1 | S. cerevisiae deletion strains, locus YNL233W, strain BNI4, hits give low values 1.04 | S. cerevisiae deletion strains, locus YNL248C, strain rpa49, hits give low values 1.03 | S. cerevisiae deletion strains, locus YNL250W, strain rad50, hits give low values 0.905 | S. cerevisiae deletion strains, locus YNL271C, strain bni1, hits give low values 0.98 | S. cerevisiae deletion strains, locus YNL298W, strain CLA4, hits give low values 1.01 | S. cerevisiae deletion strains, locus YNL307C, strain MCK1, hits give low values 1 | S. cerevisiae deletion strains, locus YNL322C, strain KRE1 (second series), hits give low values 1 | S. cerevisiae deletion strains, locus YNR049C, strain mso1, hits give low values 1.02 | S. cerevisiae deletion strains, locus YNR052C, strain pop2, hits give low values 1 | S. cerevisiae deletion strains, locus YOL012C, strain htz1 0.732 | S. cerevisiae deletion strains, locus YOL147C, strain pex11, hits give low values 0.988 | S. cerevisiae deletion strains, locus YOR001W, strain rrp6, hits give low values 1.02 | S. cerevisiae deletion strains, locus YOR061W, strain CKA2, hits give low values 1.02 | S. cerevisiae deletion strains, locus YOR069W, strain VPS5, hits give low values 1.01 | S. cerevisiae deletion strains, locus YOR070C, strain gyp1, hits give low values 1.02 | S. cerevisiae deletion strains, locus YOR080W, strain dia2, hits give low values 1.02 | S. cerevisiae deletion strains, locus YOR083W, strain WHI5, hits give low values 0.989 | S. cerevisiae deletion strains, locus YOR106W, strain vam3, hits give low values 0.98 | S. cerevisiae deletion strains, locus YOR136W, strain idh2, hits give low values 0.991 | S. cerevisiae deletion strains, locus YOR144C, strain elg1, hits give low values 0.996 | S. cerevisiae deletion strains, locus YOR184W, strain ser1, hits give low values 1.09 | S. cerevisiae deletion strains, locus YOR231W, strain MKK1, hits give low values 1.11 | S. cerevisiae deletion strains, locus YOR265W, strain rbl2, hits give low values 1.01 | S. cerevisiae deletion strains, locus YOR270C, strain vph1, hits give low values 1.07 | S. cerevisiae deletion strains, locus YOR290C, strain snf2, hits give low values 1 | S. cerevisiae deletion strains, locus YOR316C, strain cot1, hits give low values 0.977 | S. cerevisiae deletion strains, locus YPL051W, strain arl3, hits give low values 0.986 | S. cerevisiae deletion strains, locus YPL055C, strain LGE1, hits give low values 1.09 | S. cerevisiae deletion strains, locus YPL078C, strain atp4, hits give low values 0.997 | S. cerevisiae deletion strains, locus YPL106C, strain sse1, hits give low values 0.986 | S. cerevisiae deletion strains, locus YPL240C, strain hsp82, hits give low values 1.01 | S. cerevisiae deletion strains, locus YPL241C, strain CIN2, hits give low values 0.999 | S. cerevisiae deletion strains, locus YPL256C, strain CLN2, hits give low values 1.09 | S. cerevisiae deletion strains, locus YPR119W, strain clb2, hits give low values 0.981 | S. cerevisiae deletion strains, locus YPR141C, strain kar3, hits give low values 0.973 | S. cerevisiae deletion strains, locus YPR163C, strain tif3, hits give low values 1 | S. cerevisiae deletion strains, locus YPR167C, strain met16, hits give low values 0.996 | S. cerevisiae deletion strains, strain wtn01, hits give low values 1.02 | S. cerevisiae strains, strain wild type, hits give low values 1.03
